Screening results: PubChem, several laboratories
TROY NFkB inh – TROY signaling inhibition. Q293 LMP1-TROYcd NF-kB luciferase reporter, 4 h. 360,000 tested, 0.98% active. inhibition, % at 10 µM;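 active means compounds whose plate-normalised and pattern-corrected inhibition of the luciferase reporter signal at the single screening dose is 50% or more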
HIF-2a block – inhibitors of HIF-2a; 786-0 RCC cells HIF-2a reporter, luciferase luminescence, overnight; inhibition, % at 18.8 µM; 360,000 tested, 0.72% active;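 active means inhibition of the luminescence signal of 40% or more relative to plate controls, in a single-dose primary screen at 18.75 µM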
LMP1 NFkB inh – reduces LMP1-driven NF-kappaB luciferase signal; LMP1-induced NF-kappaB luciferase reporter cells, luminescence; inhibition, % at 12.5 µM; 350,000 tested, 0.69% active; AID 504558; in the data active means inhibition above about 41%;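 further: 0% = neutral control wells and 100% = reference inhibitor control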
TWEAK Fn14 block – inhibitors of TWEAK-Fn14 interaction signaling. inhibition, % at 10 µM. AID 1159606. 360,000 tested, 2% active. TWEAK-stimulated Fn14 reporter cells, luciferase luminescence, 8 h; in the data active means inhibition above about 50%
MITF TRPM1 inh – MITF TRPM1 promoter inhibition in SK-MEL-5 cells; SK-MEL-5 TRPM1 promoter luciferase, 24 h; inhibition, % at 12.5 µM; 330,000 tested, 0.83% active; AID 488899;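 active means mean inhibition across replicates of 60% or more, whatever share of single replicates reaches that level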
Peg3 prom inh – inhibitors of Peg3 promoter; HeLa PEG-Prom luciferase reporter, luminescence, overnight; inhibition, % at 20 µM; 360,000 tested, 1.7% active; AID 588405;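 active means inhibition of at least 50% at 20 µM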
* hit, by the source's call; . = no result shown. This is a sample that favours compounds with a hit; in the whole collection about 4% have one here.

SMILES	TROY NFkB inh	HIF-2a block	LMP1 NFkB inh	TWEAK Fn14 block	MITF TRPM1 inh	Peg3 prom inh
O=C(NCCc1ccccc1)Nc1ccc(Cl)cc1	-37.0	-186.4	-35.2	-13.6	-65.8	-329.9
CN(CC(O)COc1ccc(OCC(O)CN(C)C2CCCCC2)cc1)C1CCCCC1 (stereo not given)	2.6	19.2	-4.2	-13.9	-11.9	82.7*
Cc1cc(N/N=C/c2cccc(Br)c2)nc2ccccc12	-97.2	-293.1	-39.9	-38.8	-43.4	-278.9
CCOC(=O)c1c(CSc2nc(C)cc(C)c2C#N)n(C)c2cc(Br)c(OC(C)=O)cc12	27.0	12.8	50.2*	60.8*	40.1	28.3
Cc1ccc(NCCCn2cnc(C(=O)Nc3ccc(C)c(C)c3)n2)cc1C	-2.6	-24.0	-6.4	-12.7	5.4	-5.2
COc1ccc(CNC(=O)CN2C(=O)C3C4C=CC(C4)C3C2=O)cc1 (stereo not given)	-38.7	-0.2	-2.9	-13.7	93.4*	12.2
C=CCOC(=O)c1[nH]c2c(c1C)C(=O)CC(c1cc(OC)c(OC)c(OC)c1)C2 (stereo not given)	46.1	-5.6	22.9	64.2*	32.8	16.9
O=C1Nc2cc(C(=O)NCCCN3CCCC3)ccc2S/C1=C\c1ccccc1	-18.2	-4.1	-5.5	-9.0	96.0*	90.9*
Cc1onc(-c2c(F)cccc2Cl)c1C(=O)OCC(=O)c1c[nH]c2ccccc12	28.3	17.2	0.9	58.2*	19.0	22.4
Cc1cn2c(nc(=O)c3cccnc32)s1	-5.1	10.3	-35.7	15.7	-1.0	2.0
COCCN(Cc1ccccc1)C(=O)Cc1ccc(OC)c(S(=O)(=O)N2CCOCC2)c1	11.7	-25.3	-0.1	-7.0	-7.5	-28.8
O=C1NC[C@H](CCCCN2C[C@H](Cc3ccccc3)N(CCC3CCCCC3)C(=O)C2=O)N(CCC2CCCCC2)C1=O	77.4*	-14.7	.	26.9	.	.
COc1cc(/C=C(\C#N)c2nc3ccc(C)cc3[nH]2)cc([N+](=O)[O-])c1O	-22.7	-206.7	-63.9	50.9*	-18.6	-116.1
CC1(C)CC(=O)C2=C(C1)Oc1nc3ccccc3cc1C2C(C#N)C#N (stereo not given)	12.4	7.5	6.1	68.6*	80.5*	58.2*
Cc1ccc(-c2ccc(S(=O)(=O)NCC3CCCO3)cc2)cc1 (stereo not given)	24.2	-14.7	2.4	34.0	-7.0	-1.9
O=C(/C=C\c1cccs1)c1c(O)ccc2ccc(=O)oc12	5.2	1.2	-10.8	50.9*	3.0	2.1
CC(C)(C)OC(=O)CNC(=O)c1[nH]cnc1C(=O)Nc1ccc(CNC(=O)OC(C)(C)C)cc1	33.5	4.8	4.2	30.9	1.3	65.6*
CC1(C)CC(=O)c2c(-c3cccs3)n[nH]c2C1	33.6	0.7	17.6	54.9*	-11.0	-20.3
COc1ccc(C2=CC(=O)CC(C)(C)C2)cc1OC	-22.4	0.2	7.0	-10.0	0.4	10.3
COc1ccc(C(=O)NCC(=O)Nc2ccccc2)cc1OC	.	-2.1	-0.9	59.4*	-3.5	-0.4
O=C(N/N=C/c1ccc(O)c(O)c1)c1cccc(S(=O)(=O)N2CCCCC2)c1	-5.9	16.8	-6.6	-16.4	5.0	-1.5
CC(=O)NC1C(O)OC(CO)C(O)C1O (stereo not given)	-0.6	8.6	79.7*	-6.8	1.7	-7.3
COc1ccc(NC(=O)COC(=O)Cn2cnc3ccccc3c2=O)c(OC)c1	3.7	-0.5	-6.9	-5.4	6.3	-0.3
CC(C)C[C@@H](CN1CCCC1CN1C(=S)NC[C@@H]1Cc1ccccc1)N1C[C@H](Cc2ccc(O)cc2)N(CCc2ccccc2)C1=S (stereo not given in full)	7.2	-10.4	.	31.7	.	.
O=C1OC(CN(Cc2ccccc2)Cc2ccccc2)CN1N=Cc1ccc([N+](=O)[O-])o1 (stereo not given)	2.1	-15.9	-26.8	2.3	82.0*	13.7
SMILES	TROY NFkB inh	HIF-2a block	LMP1 NFkB inh	TWEAK Fn14 block	MITF TRPM1 inh	Peg3 prom inh
CCCC1CCC(C(=O)n2nc(N)c3cc4ccc(OC)cc4nc32)CC1 (stereo not given)	18.4	15.5	6.2	30.2	.	9.0
CCCCN1CCCCC1(C)C(=O)NCc1cccc(OC)c1 (stereo not given)	16.8	17.4	.	-4.8	.	5.6
COc1ccc(-n2ncc3c(NCC(C)C)ncnc32)cc1	30.7	-114.6	7.3	50.4*	-0.7	-145.0
Oc1c(C=Nc2cccnc2)sc2ccccc12	-0.5	-75.6	-1.3	-9.5	-11.2	-44.5
COc1ccc(-c2nn(-c3ccccc3)cc2C(=O)NC(=S)NNC(=O)c2ccncc2)cc1	35.4	17.9	35.8	60.2*	35.6	23.0
CCCc1nc2ccc(C)cn2c1Cc1ccc(OC)cc1C	9.4	-16.3	.	12.8	.	-33.5
Cc1cc2nc(NCCCO)n(CC(=O)c3cc(C(C)(C)C)c(O)c(C(C)(C)C)c3)c2cc1C	48.0	-7.6	0.3	61.5*	-6.9	94.3*
Cc1nn(-c2ccccc2)c(C)c1C(=O)OCc1ccc(C#N)cc1	-11.2	-61.1	-4.6	-35.1	-17.4	-54.0
N#CC(C#N)=C(Nc1ccc(F)cc1)SCc1cccc(F)c1	53.1*	-15.7	18.4	49.0	51.9	23.4
CCC(C)NC(=O)c1ccc2c(Cl)c3c(nc2c1)CCC3 (stereo not given)	-61.9	-330.6	-8.0	-6.4	-52.6	-242.5
COc1ccc2[nH]c3c(c2c1)CC(C)NC3=O (stereo not given)	49.8	13.5	28.0	71.4*	13.4	2.0
Cc1c(N(C)S(=O)(=O)c2ccc(Cl)c(C(=O)NCC(C)(C)N3CCOCC3)c2)c(=O)n(-c2ccccc2)n1C	-16.0	4.4	-1.2	5.9	-2.5	7.8
C=CCNC(=O)/C(C#N)=C/c1c(N(Cc2ccccc2)Cc2ccccc2)nc2ccccn2c1=O	22.9	26.0	3.4	3.8	10.1	50.0*
O=C(CCNC(=O)c1ccc(Cl)cc1)Nc1ccccc1N1CCCCC1	9.3	5.6	-7.8	21.2	-21.1	13.4
N#C/C(=C/c1ccc(N2CCCCCC2)o1)c1cccc(F)c1	14.2	-285.6	-25.3	23.7	-85.5	-156.9
COCC(=O)N(C)c1nnc(-c2ccccn2)s1	-36.3	-76.5	50.4*	0.4	-8.2	-45.0
Cc1cccc(-c2noc(-c3ccc4c(c3)OCO4)n2)c1	42.1	-98.3	-38.6	56.7*	-19.0	-152.3
COc1ccc(/C=C/C(=O)OCC(=O)N2CC(=O)Nc3ccccc32)cc1	6.2	18.5	-7.8	10.9	-5.3	-1.6
O=C(CCl)Nc1cn(-c2ccccc2)nc1-c1ccccc1	-62.4	-64.8	-17.5	8.5	73.6*	83.7*
CCCC(=O)NC(c1ccco1)c1cc([N+](=O)[O-])c2cccnc2c1O (stereo not given)	12.5	11.3	-3.1	23.8	-4.4	37.7
COc1cc(OC)c(-c2nc(-c3ccncc3)no2)cc1OC	-10.8	-5.4	-4.5	-16.0	-3.5	7.8
CCCCOc1ccc(/C=C/C(=O)OCC(=O)N2CC(=O)Nc3ccccc32)cc1OCC	43.2	-10.2	10.6	68.1*	11.2	13.0
COc1ccc(C2CC(c3cccs3)=NN2C(=O)c2ccccc2)cc1OC (stereo not given)	14.7	9.8	-13.6	2.5	-7.9	8.1
